# In the antibiotic and cytotoxicity screens of Wong et al. (2023):
# The campaign covered roughly 39,000 compounds. About 1,500 (3.8%) were called active. This excerpt belongs to a sample that is enriched for actives.
# Test system: HSkMC (human skeletal muscle cells)
# Assay: cytotoxicity call (relative viability < 0.9)
# Details: 10 µM
row,Compound,cytotoxicity call
1,C[C@@H]1CN([C@@H](C)CO)C(=O)c2cccc(NS(=O)(=O)c3cn(C)cn3)c2O[C@H]1CN(C)S(=O)(=O)c1cccs1,inactive
2,COc1ccc(CN(C)C[C@@H]2Oc3ccc(NS(=O)(=O)c4cn(C)cn4)cc3CC(=O)N([C@H](C)CO)C[C@H]2C)cc1,inactive
3,C[C@@H]1CCCCO[C@@H](CN(C)CC2CCCCC2)[C@@H](C)CN([C@@H](C)CO)C(=O)c2cc(NC(=O)Nc3cccc4ccccc34)ccc2O1,active
4,CO[C@@H]1CN(C)C(=O)c2cc(NS(=O)(=O)CC(F)(F)F)ccc2OC[C@@H](C)N(C(=O)NC(C)C)C[C@@H]1C,inactive
5,C[C@H]1CN([C@@H](C)CO)C(=O)c2ccccc2-c2ccccc2CO[C@@H]1CN(C)Cc1ccccc1C(F)(F)F,active
6,C[C@H](CO)N1C[C@H](C)[C@@H](CN(C)Cc2ccc(Cl)c(Cl)c2)OCCCC[C@H](C)Oc2ccc(NS(=O)(=O)c3ccccc3)cc2C1=O,inactive
7,COC(=O)CCn1ccc(=O)[nH]c1=O,inactive
8,Cc1ccc(S(=O)(=O)Nc2ccc3c(c2)C(=O)N([C@@H](C)CO)C[C@H](C)[C@@H](CN(C)C(=O)Nc2ccc(F)cc2)OCCCC[C@H](C)O3)cc1,inactive
9,C[C@@H]1CN([C@H](C)CO)C(=O)c2c(c3ccccc3n2C)-c2ccccc2CO[C@@H]1CN(C)Cc1ccc(F)cc1,inactive
10,C[C@H](CO)N1C[C@H](C)[C@@H](CN(C)S(C)(=O)=O)Oc2cc(C#CCN(C)C)ccc2S1(=O)=O,inactive
11,CC(C)[Si](C#C[Si](C(C)C)(C(C)C)C(C)C)(O[C@H](C)c1cn([C@H](C)c2ccccc2)nn1)C(C)C,inactive
12,C[C@H](CO)N1C[C@H](C)[C@H](CN(C)C(=O)Nc2cccc3ccccc23)OCCCC[C@H](C)Oc2ccc(NS(C)(=O)=O)cc2C1=O,inactive
13,Cc1ccc(S(=O)(=O)Nc2ccc3c(c2)C(=O)N([C@H](C)CO)C[C@H](C)[C@@H](CN(C)Cc2ccc(Oc4ccccc4)cc2)O3)cc1,inactive
14,C[C@@H]1CN([C@H](C)CO)C(=O)c2cccc(NC(=O)Nc3ccc(C(F)(F)F)cc3)c2O[C@@H]1CN(C)C(=O)Nc1cccc2ccccc12,active
15,COc1ccc(NC(=O)N(C)C[C@H]2OCCCC[C@@H](C)Oc3ccc(NC(=O)NC(C)C)cc3C(=O)N([C@H](C)CO)C[C@H]2C)cc1,inactive
16,C[C@@H]1CCCCO[C@@H](CN(C)S(=O)(=O)c2cccs2)[C@H](C)CN([C@@H](C)CO)C(=O)c2cc(NC(=O)CCC(F)(F)F)ccc2O1,inactive
17,Cc1noc(C)c1NC(=O)Nc1cccc2c1O[C@H](CN(C)S(C)(=O)=O)[C@@H](C)CN([C@H](C)CO)C2=O,inactive
18,C[C@H](CO)N1C[C@H](C)[C@H](CN(C)Cc2ccc(-c3ccccc3)cc2)Oc2ccc(NS(=O)(=O)c3ccc(Cl)cc3)cc2C1=O,active
19,CC(=O)Nc1nnc2n1CCS2,inactive
20,C[C@H](CO)N1C[C@H](C)[C@@H](CN(C)Cc2ccc(C(=O)Nc3ccccc3N)cc2)Oc2ccc(NC(=O)Nc3ccc(C(F)(F)F)cc3)cc2C1=O,inactive

row,Compound,cytotoxicity call
1,C[C@H]1CN([C@@H](C)CO)C(=O)c2cccc(NC(=O)Nc3ccc(C(F)(F)F)cc3)c2O[C@H]1CN(C)C(=O)Nc1ccc(C(F)(F)F)cc1,inactive
2,COc1ccc(CN(C)C[C@@H]2OCCCC[C@@H](C)Oc3ccc(NC(=O)Nc4ccccc4)cc3C(=O)N([C@H](C)CO)C[C@@H]2C)cc1,inactive
3,COc1ccc(S(=O)(=O)Nc2ccc3c(c2)C(=O)N([C@H](C)CO)C[C@H](C)[C@H](CN(C)Cc2ccc(C(F)(F)F)cc2)OCCCC[C@H](C)O3)cc1,active
4,CC(C)NC(=O)N(C)C[C@@H]1Oc2ccc(NS(=O)(=O)c3cccs3)cc2CC(=O)N([C@@H](C)CO)C[C@H]1C,inactive
5,O=C1OCCN/C1=C/C(=O)c1ccccc1,inactive
6,CCc1c(Cl)c(O)c(Cl)c(O)c1C(=O)O[C@H]1[C@H](O)[C@H](OC)[C@H](OC/C2=C\C=C\C[C@H](O)/C(C)=C/[C@H](CC)[C@@H](O[C@@H]3OC(C)(C)[C@@H](OC(=O)C(C)C)[C@H](O)[C@@H]3O)/C(C)=C/C(C)=C/C[C@@H]([C@@H](C)O)OC2=O)O[C@@H]1C,active
7,C[C@@H]1CN([C@H](C)CO)C(=O)Cc2cc(NS(=O)(=O)c3ccccc3)ccc2O[C@H]1CN(C)Cc1ccc(-c2ccccc2)cc1,active
8,Cc1noc(C)c1S(=O)(=O)N(C)C[C@@H]1Oc2ccc(NC(=O)CCC(F)(F)F)cc2CC(=O)N([C@H](C)CO)C[C@H]1C,inactive
9,COCCNCc1ccc(-c2cc3nccc(Oc4ccc(NC(=S)NC(=O)Cc5ccc(F)cc5)cc4F)c3s2)nc1,active
10,C[C@H](CO)N1C[C@H](C)[C@H](CN(C)C(=O)Nc2ccc(C(F)(F)F)cc2)OCCCC[C@H](C)Oc2ccc(NC(=O)Cc3ccccc3)cc2C1=O,inactive
11,CC1(C)CC(=O)c2c(C(F)(F)F)nn(-c3ccc(C(N)=O)c(O[C@H]4CC[C@H](N)CC4)c3)c2C1,inactive
12,COc1ccc(S(=O)(=O)N(C)C[C@@H]2Oc3ccc(NS(=O)(=O)c4ccc(F)cc4)cc3C(=O)N([C@@H](C)CO)C[C@@H]2C)cc1,inactive
13,C[C@@H]1CCCCO[C@H](CN(C)CC2CC2)[C@H](C)CN([C@@H](C)CO)C(=O)c2cc(NC(=O)Nc3cccc4ccccc34)ccc2O1,inactive
14,C[C@H](CO)N1C[C@H](C)[C@@H](CN(C)Cc2ccc(Cl)c(Cl)c2)Oc2c(NC(=O)Nc3cccc4ccccc34)cccc2C1=O,active
15,C[C@@H]1CCCCO[C@@H](CN(C)C(=O)Nc2cccc3ccccc23)[C@H](C)CN([C@@H](C)CO)C(=O)c2cc(NC(=O)c3ccncc3)ccc2O1,inactive
16,COc1ccc(S(=O)(=O)Nc2ccc3c(c2)C(=O)N([C@@H](C)CO)C[C@@H](C)[C@@H](CN(C)C(=O)Nc2ccc(C(F)(F)F)cc2)OCCCC[C@@H](C)O3)cc1,inactive
17,COc1ccc(C[C@H](NC(=O)[C@H](C)NC(=O)CN2CCOCC2)C(=O)N[C@@H](Cc2ccccc2)C(=O)[C@@]2(C)CO2)cc1,active
18,C[C@H](CO)N1C[C@H](C)[C@H](CN(C)S(=O)(=O)c2ccccc2)Oc2c(NC(=O)C3CCOCC3)cccc2C1=O,inactive
19,C[C@H](CO)N1C[C@H](C)[C@@H](CN(C)Cc2ccc(C(F)(F)F)cc2)OCc2ccccc2-c2c(n(C)c3ccccc23)C1=O,inactive
20,C[C@H](CO)N1C[C@H](C)[C@H](CN(C)S(C)(=O)=O)Oc2ccc(NC(=O)Nc3ccc4c(c3)OCO4)cc2CC1=O,inactive

row,Compound,cytotoxicity call
1,C[C@H]1CN([C@@H](C)CO)C(=O)Cc2cc(NS(C)(=O)=O)ccc2O[C@@H]1CN(C)Cc1ccc(C(F)(F)F)cc1,inactive
2,O=C(C[C@H]1CC[C@H]2[C@@H](COC[C@@H](O)CN2S(=O)(=O)c2cccc(Cl)c2)O1)NCCCN1CCOCC1,inactive
3,C[C@H]1CN([C@@H](C)CO)C(=O)c2cc(NS(=O)(=O)c3ccc(Cl)cc3)ccc2O[C@H]1CN(C)Cc1ccc(C(F)(F)F)cc1,inactive
4,C[C@H]1CN([C@@H](C)CO)C(=O)c2cc(NC(=O)Nc3ccc4c(c3)OCO4)ccc2O[C@@H]1CN(C)C(=O)Nc1cccc2ccccc12,inactive
5,COc1ccc(cc1)CN1CC[C@]2(CC1)CN([C@H](CO)c1[nH]c3cc(ccc3c12)OC)C(=O)Nc1ccc(cc1)F,inactive
6,COc1ccc(CN(C)C[C@@H]2OCCCC[C@H](C)Oc3ccc(NC(=O)Nc4cccc5ccccc45)cc3C(=O)N([C@H](C)CO)C[C@H]2C)cc1,active
7,C[C@H](CO)N1C[C@H](C)[C@@H](CN(C)CC2CC2)OCCCC[C@H](C)Oc2ccc(NC(=O)Cc3ccccc3)cc2C1=O,inactive
8,O=C1OCC=C[C@H]2O[C@@]34C=CCN(Cn5nnc6ccccc65)C(=O)[C@H]3N(CCO)C(=O)[C@@H]4[C@@H]12,inactive
9,CN(C)CCCNC(=O)C[C@H]1C=C[C@@H](NS(=O)(=O)c2ccccc2)[C@@H](CO)O1,inactive
10,OCc1ccccc1-c1ccccc1,inactive
11,COc1ccc(NC(=O)Nc2ccc3c(c2)C(=O)N([C@@H](C)CO)C[C@H](C)[C@@H](CN(C)Cc2ccc(Cl)c(Cl)c2)OCCCC[C@@H](C)O3)cc1,inactive
12,CC(C)CC#Cc1cnc2c(c1)C(=O)N([C@@H](C)CO)C[C@@H](C)[C@H](CN(C)S(=O)(=O)c1cn(C)cn1)O2,inactive
13,CC(=O)NCCn1cccc1,inactive
14,O=C(C[C@@H]1CC[C@@H]2[C@H](COC[C@@H](O)CN2S(=O)(=O)c2ccccc2)O1)N[C@H]1CCN(Cc2ccccc2)C1,inactive
15,C[C@@H]1CN([C@@H](C)CO)C(=O)c2cccc(NC(=O)c3ccncc3)c2O[C@H]1CN(C)Cc1ccc(-c2ccccc2)cc1,inactive
16,Cc1noc(C)c1S(=O)(=O)Nc1cccc2c1O[C@H](CN(C)CC1CC1)[C@H](C)CN([C@H](C)CO)C2=O,inactive
17,NC(=O)c1ccc2nc(-c3ccc(C4(N)CCC4)cc3)c(-c3ccccc3)n2n1,inactive
18,COc1ccc2c3c(n(c2c1)C)[C@H](CO)N(C[C@]13CCN(CC1)C(=O)c1ccccc1F)C(=O)Nc1ccccc1F,inactive
19,C[C@@H]1CN([C@H](C)CO)C(=O)c2cc(NC(=O)Nc3ccc(C(F)(F)F)cc3)ccc2O[C@@H]1CN(C)CC1CCCCC1,active
